Fewer than 10 of roughly 44,000 compounds were called active. The call rests on the fitted dose curve; in most records, active means well fitted activation curve with a large enough effect; inconclusive means small, poorly fitted or top-dose-only effect, or another doubt; inactive means no such curve, though single readings can be large or run the other way. The list is a sample of the results.
These compounds were tested against Beta-2 adrenergic receptor (Homo sapiens) (UniProt P07550) (assay: qHTS assay of beta-arrestin-biased ligands of beta2-adrenergic receptor: NCGC Sytravon Library Screen). Conditions: HTLA Tango cells, beta-arrestin recruitment, luciferase luminescence, 18 h; series mostly up to 46.1 µM; activation: at the top concentration.
Beta-2 adrenergic receptor (Homo sapiens), sequence (P07550 whole entry, looked up): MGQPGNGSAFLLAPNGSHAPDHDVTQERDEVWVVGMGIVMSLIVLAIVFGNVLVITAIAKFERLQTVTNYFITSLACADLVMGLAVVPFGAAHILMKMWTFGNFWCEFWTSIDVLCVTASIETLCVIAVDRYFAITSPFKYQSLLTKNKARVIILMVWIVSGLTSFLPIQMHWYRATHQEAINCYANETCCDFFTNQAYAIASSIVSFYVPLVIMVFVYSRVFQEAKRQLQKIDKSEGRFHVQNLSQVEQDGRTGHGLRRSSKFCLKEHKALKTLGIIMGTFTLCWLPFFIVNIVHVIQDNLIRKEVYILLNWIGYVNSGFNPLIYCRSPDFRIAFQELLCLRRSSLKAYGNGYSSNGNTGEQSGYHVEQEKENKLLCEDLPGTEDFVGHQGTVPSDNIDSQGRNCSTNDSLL
Source text: The concept of biased agonism is an emerging concept of molecular pharmacology which proposes that seven transmembrane receptors (7TMRs) or G protein-coupled receptors (GPCRs), exist in multiple signaling conformations and complexes and that ligands (either agonists or antagonists) can induce signaling biased responses for distinct signal transduction cascades. […] Furthermore, accumulating evidence over the last decade has drawn attention to a novel function of beta-arrestins as signal transducers that scaffold various signaling molecules upon activation of 7TMRs. […] This beta-arrestin-biased signaling presumably leads to distinct physiological outcomes from those by G protein activation. Additionally, the active receptor conformations which prefer on this beta-arrestin signaling are likely different from those activating G protein signaling. […] The goal of this screening project will be to discover and optimize novel beta-arrestin-biased ligands for beta2-AR signaling. A luminescent cell-based assay for beta2-AR-mediated agonism, known as the Tango assay, has been validated in which ligand binding of a recombinant beta2-AR and subsequent recruitment of a recombinant beta-arrestin lead to the release of the transcriptional activator tTA, which upregulates transcription of a tTA-responsive luciferase gene. […] Compounds from the NCGC Sytravon Library collection were screened as a concentration-titration series that ranged from 46 microM to 0.6 nM. NIH Molecular Libraries Probe Production Network [MLPCN] NIH Chemical Genomics Center [NCGC] MLPCN Grant: Fast-track/HHSN271700800025C PI: Bryan Roth and Bob Lefkowitz
Tango cells were dispensed into white, solid, tissue-culture-treated 1536-well plates at 1500 cells/well in DMEM, containing 1% fetal bovine serum (FBS). Then, 23 nL of compounds or DMSO were delivered to each well using a pin tool. Plates were incubated at 37 degrees C, 5% CO2 for 18 hr. Then 2.5 uL luminescent substrate mix (in-house prepared: 150 mM Tris-Cl, pH 7.6, 3 mM MgCl2, 1% Triton X-100, 5 mM DTT, 0.5 mM CoA, 0.15 mM ATP, 0.44 mM D-luciferin, final concentrations) was added to each well. Plates were then incubated for 15 minutes at room temperature, and subsequently measured on a ViewLux plate reader for luminescent signal using a clear filter with a 10 second exposure and 2x binning. The %Activity was determined from the corrected luminescence values. […] Concentration-response curves were fitted to the signals arising from the resulting luminescence. The concentration-effect curves were then classified based on curve quality (r2), response magnitude and degree of measured activity, and compounds were subsequently categorized based on their curve class.
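Further: 0% = DMSO and full agonism = EC100 isoproterenol or metaproterenol.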

activation, inactive:
COC(=O)NNC(=O)C1CCC(C)CC1 (stereo not drawn) -1.45%, CCc1nnc2c3ccccc3nc(N3CCN(c4ccc(C)cc4C)CC3)n12 -0.66%, CCOc1ccc(CNC(=O)Cn2cc3c(n2)-c2c(oc(C(=O)N4CCCC4)c2C)CC3)cc1 3.6%, CCOCCc1nn2c(=O)cc(COC(=O)CNC(=O)c3ccc(C(C)(C)C)cc3)nc2s1 0.68%, CCC(=O)N1CCc2cc(Br)cc(S(=O)(=O)NCc3ccc(Cl)cc3)c21 -1.73%, Cc1nc2nc(NCc3cccc(Br)c3)[nH]n2c(=O)c1Cc1ccccc1 0.0099%, COc1ccc(NC(=O)C(c2ccccc2)N2Cc3ccccc3C2=O)cc1 (stereo not drawn) 5.73%, Cc1nc2sc(C)c(C)n2c(=O)c1S(=O)(=O)NCCc1ccc(Cl)cc1 -0.232%, CCOc1ccc(OCC)c(NS(=O)(=O)c2ccc3[nH]c(=O)ccc3c2)c1 -0.327%, COc1ccc(S(=O)(=O)NCCSc2nnnn2-c2ccccc2)cc1 0.743%, Cc1ccccc1CNC(=O)CCCn1nc(C)c2sc3ccccc3c2c1=O -2.1%, COc1cccc(N2CC(NC(=O)/C=C\c3ccccc3)CC2=O)c1 (stereo not drawn) -3.35%, O=C(CSc1ncc(-c2ccccc2)[nH]1)Nc1ccc(F)cc1F 0.53%, COc1ccc(Cl)cc1NC(=O)CCC(=O)c1ccc(C)cc1 0.0498%, Cc1c(NC(=O)C(C)(C)C)cccc1-c1nc2ccccc2s1 -1.11%, Cc1nn(CC(=O)O)c(=O)c2cc3cc(F)ccc3n12 0.588%, CCc1ccc(N(CC)C(=O)CCn2cnc3onc(-c4ccc(F)cc4)c3c2=O)cc1 -0.94%, COc1ccc(CCNC(=O)c2cnc3sc(N4CCCCCC4)nn3c2=O)cc1OC -0.913%, CCCn1c(=N)c(C(=O)NCc2ccccc2)cc2c(=O)n3cccc(C)c3nc21 -0.961%, COc1ccc(CCNC(=O)c2cc(=O)c3c(C)cc(C)cc3o2)cc1OC 0.0788%, Cc1ccc(S(=O)(=O)N2CCc3cc(C(=O)Nc4ccc(Cl)cc4C)ccc32)cc1 -1.36%, COc1cccc(NC(=O)CSC2=Nc3ccccc3C3=NC(CC(=O)NC4CCCCC4)C(=O)N23)c1 (stereo not drawn) 7.44%, CCCCOc1ccc(CNC(=O)c2ccc3c(c2)N(C)C(=O)C2CCCCN32)cc1 (stereo not drawn) 0.39%, COc1ccccc1NC(=O)c1oc2ccccc2c1NC(=O)C(C)C 0.779%, COc1ccc(CCNc2ncnc3onc(-c4ccc(Cl)cc4)c23)c(OC)c1 0.556%, Cc1csc2nc(COC(=O)c3ccc(NC(=O)COc4ccccc4F)cc3)cc(=O)n12 -0.993%, COc1ccc(N2CCN(C(=O)C3CCCN(C(=O)c4cc5sccc5n4C)C3)CC2)cc1 (stereo not drawn) 0.138%, O=C(COc1ccccc1F)OCc1cc(=O)n2nc(C3CCCCC3)sc2n1 1.96%, CCC1CCCCN1Cc1c(O)ccc2c(=O)c(Oc3ccccc3Cl)c(C(F)(F)F)oc12 (stereo not drawn) 0.136%, Cc1cc(=O)n(CC(=O)Nc2cccc([N+](=O)[O-])c2)c(-n2nc(C)cc2C)n1 -2.64%, CCOC(=O)c1c(C)[nH]c(CCC(=O)NCCCN2CCN(c3cc(C)ccc3C)CC2)c1C -0.282%, COc1cc(Nc2nc(-c3ccc(OC)c(OC)c3)nc3ccccc23)cc(OC)c1 -2.01%, Cc1cc(C)cc(OC(C)C(=O)Nc2nc3c(s2)CCCC3)c1 (stereo not drawn) -3.8%, COCCn1c(SCC(=O)c2cc(C)ccc2C)nc2cc(C(=O)NC3CCCC3)ccc2c1=O 3.01%, CCOc1ccccc1NC(=O)CCn1cnnn1 0.955%, Cc1ccc(N(C)C(=O)C2CCN(S(=O)(=O)c3ccc4c(c3)CCCN4C(=O)C3CCC3)CC2)cc1 0.721%, CC(=O)Nc1ccc(S(=O)(=O)NCC2CCC(C(=O)NCCc3ccccc3)CC2)cc1 (stereo not drawn) -1.06%, CCOc1ccccc1C(=O)NC1(C(F)(F)F)C(=O)Nc2c1c(=O)[nH]c(=O)n2-c1ccc(F)cc1 (stereo not drawn) 0.333%, CCN(CC)S(=O)(=O)c1nnc(NC(=O)COc2ccccc2Cl)s1 -1.05%, COc1ccc(-c2cccc(NS(=O)(=O)c3cc(C)c(OC)c(C)c3C)c2)nn1 0.997%, O=C(NC1(C(F)(F)F)N=C(c2ccccc2)N(C2CCCCC2)C1=O)c1ccccc1F (stereo not drawn) -2.01%, Cc1ccc(CCNC(=O)c2ccc3c(c2)nc2n3CCC(C)C2)cc1 (stereo not drawn) 0.0449%, Cc1ccccc1NC(=O)Cn1c(=O)n(CCCCC(=O)NCc2ccccc2Cl)c(=O)c2ccccc21 0.686%

— PubChem BioAssay AID1347077 (National Center for Advancing Translational Sciences (NCATS), 2019)
